Laboratory results published in PubChem BioAssay (NCI).
Compounds without any hit were thinned out: in the full panel of roughly 83,000, 20% have a hit.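 In brief: 96-well plates, 48 h treatment, single concentration, percent growth endpoint.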 Values without a mark were called inactive. Active and inactive are the calls of the source. The calls were made as follows: active = growth percent below 10; inactive = the rest.

Tests used:
Test in all cases: NCI-60 one-dose screen, 48 h (100 = growth as untreated, 0 = no growth, -100 = all killed)
Settings in all cases: 10 µM unless noted
NCI-H23 lung = test system: NCI-H23 lung
NCI-H226 lung = test system: NCI-H226 lung
NCI-H322M lung = test system: NCI-H322M lung
HOP-62 NSCLC = test system: HOP-62 NSCLC
NCI-H460 lung = test system: NCI-H460 lung
HOP-92 NSCLC = test system: HOP-92 NSCLC
NCI-H522 lung = test system: NCI-H522 lung
A549/ATCC NSCLC = test system: A549/ATCC NSCLC
786-0 renal = test system: 786-0 renal
COLO 205 colon = test system: COLO 205 colon
DU-145 prostate = test system: DU-145 prostate
K-562 leukemia = test system: K-562 leukemia
MALME-3M melanoma = test system: MALME-3M melanoma
MDA-MB-231 breast = test system: MDA-MB-231 breast
RXF 393 renal = test system: RXF 393 renal
SF-268 CNS = test system: SF-268 CNS
SF-295 CNS = test system: SF-295 CNS
SF-539 CNS = test system: SF-539 CNS
UACC-257 melanoma = test system: UACC-257 melanoma
M14 melanoma = test system: M14 melanoma

SMILES	growth (NCI-H23 lung)	growth (NCI-H226 lung)	growth (NCI-H322M lung) [%]	growth (HOP-62 NSCLC)	growth (NCI-H460 lung)	growth (HOP-92 NSCLC)	growth (NCI-H522 lung)	growth (A549/ATCC NSCLC)	growth (786-0 renal)	growth (COLO 205 colon)	growth (DU-145 prostate) [%]	growth (K-562 leukemia)	growth (MALME-3M melanoma)	growth (MDA-MB-231 breast)	growth (RXF 393 renal)	growth (SF-268 CNS) [%]	growth (SF-295 CNS)	growth (SF-539 CNS)	growth (UACC-257 melanoma)	growth (M14 melanoma)
O=S1(=O)N(CCNc2nccc(-c3c(-c4cccc(O)c4)nc4sccn34)n2)CCN1Cc1ccccc1	84.1%	71.2%	101	143%	42%	119%	52.1%	65.2%	78.3%	46.4%	74.1	46.1%	50.8%	52.6%	68.6%	86	62.8%	63.9%	37.2%	28.4%
N#Cc1c(N)nc(Cl)c(C#N)c1C(=O)c1ccccc1	67%	87.9%	96.5	69.4%	61.5%	74.2%	39.1%	70.9%	37.8%	61.6%	52.1	5.81% (active)	42.3%	26.3%	-2.56% (active)	38.6	56.1%	15.2%	69.4%	35%
Cc1ccc(-c2nc3c(N=Nc4ccc(S(N)(=O)=O)cc4)c(N)nn3c(N)c2C#N)cc1	43.9%	65%	66.1	42.6%	27.9%	19.6%	28.7%	63.1%	64.5%	14.5%	34.6	20.3%	48.5%	40.1%	27.9%	34.5	49.2%	30.7%	72.3%	46.4%
CS(=O)(=O)Nc1cccc(-c2ccc3ncnc(Nc4cncc(Cl)c4)c3c2)c1	47.1%	52.5%	19.9	40.5%	44.9%	11.2%	28.1%	30.5%	10.1%	5.27% (active)	38.6	16.9%	40.3%	1.39% (active)	19.8%	42.4	-17.7% (active)	2.94% (active)	49.7%	16.8%
CN1CCN(Cn2nc(-c3cc(F)c(Cl)cc3Cl)n(/N=C/c3ccc(N(C)C)cc3)c2=S)CC1	98%	101%	83.1	56%	115%	84.5%	69%	106%	93.3%	103%	87.3	22.4%	63.4%	102%	82.7%	102	48.4%	78.1%	93.8%	37.3%
C=C1C(=O)O[C@H]2[C@H]1CC/C(C(=O)Nc1ccc(OC)c(C(N)=O)c1O)=C\CC[C@@]1(C)O[C@@H]21	73.4%	61.3%	108	85.1%	92%	26.4%	5.78% (active)	77.8%	43.1%	10.7%	36.3	22.9%	21%	58.4%	3.02% (active)	86.3	94.9%	60.5%	51.1%	55.8%
Cc1cn([C@]2(CF)O[C@H](CO)C2C)c(=O)[nH]c1=O (stereo not given in full)	111%	111%	108	62.8%	125%	107%	87.1%	109%	101%	108%	124	104%	113%	116%	101%	112	121%	110%	103%	118%
CCOC(=O)C1CN(Cc2ccccc2)C(=O)C1=O (stereo not given)	105%	93.3%	94.9	98.8%	106%	84.3%	98.6%	112%	105%	93.6%	110	104%	92.8%	115%	112%	101	105%	93.6%	104%	94.6%
O=C(Nc1cccc(-n2ccc3c(NC(=O)c4ccccc4)ncnc32)c1)Nc1ccc(Cl)c(C(F)(F)F)c1	31.9%	55.1%	60.2	56.8%	14.4%	29.2%	11.8%	28.3%	53.2%	20.9%	42.2	13.6%	46.5%	42.3%	14.6%	38.1	14.2%	39.1%	36%	28.1%
CC(C)CNCC(O)COc1ccc(C(C)(C)c2ccc(OCC(O)CNCC(C)C)cc2)cc1 (stereo not given)	84.4%	88.2%	81.3	64.3%	-22.2% (active)	20.2%	26.4%	37.5%	26.1%	-65.8% (active)	44.7	-60% (active)	-63.1% (active)	-14.4% (active)	41.8%	55.3	32.4%	-41.1% (active)	-37.4% (active)	-57.5% (active)
C#C[C@@]1(O)[C@@H](CO)O[C@@H](n2cc(C(F)(F)F)c3c(N)ncnc32)[C@@H]1O	2.72% (active)	-12.1% (active)	16	7.02% (active)	2.05% (active)	-13.7% (active)	-52.5% (active)	-4.98% (active)	4.52% (active)	-77.1% (active)	10.2	5.44% (active)	-22% (active)	14%	-30.3% (active)	11.9	7.42% (active)	-25.3% (active)	21%	9.25% (active)
CCCCOc1c(N)cccc1C(=O)OCCN(CC)CC	97.1%	99.8%	80.7	104%	105%	95.7%	76.5%	97.4%	102%	109%	103	80.4%	100%	99.3%	100%	95.1	103%	104%	100%	99.5%
Cc1c(NC(=O)c2sc3nc4c(cc3c2N)CN(Cc2ccccc2)CC4)cccc1C(F)(F)F	72.7%	65.7%	73.1	35.9%	18.7%	77.1%	10.4%	53.7%	84.4%	21.6%	54.9	8.08% (active)	63.8%	73.8%	67.2%	65.6	41.5%	65%	52.2%	31.2%
O=C(Nc1ccc(-n2ccc3c(NC(=O)c4ccccc4)ncnc32)cc1)c1cccc(C(F)(F)F)c1	80.6%	70.8%	62.9	71.5%	10.2%	81.2%	45.4%	32.7%	56.2%	51.9%	35.1	28.7%	77.3%	51.5%	43.9%	38.9	33.2%	35.5%	60.8%	30.9%
